# Reference: PubChem BioAssay AID1578 (Sanford-Burnham Center for Chemical Genomics, 2009)
# Screen size: about 290,000 compounds; about 3,000 (1%) were called active. The sample holds actives, similar compounds and a random draw of the others, so the mix is not that of the screen. No stated cut-off is given here; in the data, active means inhibition mostly above about 36% (no sharp cut-off); inactive means mostly below about 34%.
# Assay: inhibition of NOD1-driven NF-kB reporter – cell-based, luminescence, uHTS, primary screen (AID 1578);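 further: HEK-293T reporter cells stimulated with the NOD1 agonist gamma-tri-DAP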
# Details: NOD1-driven NF-kB luciferase reporter cells, at 4 µM, active compounds read high
row,SMILES,inhibition
1,C=CCn1c2ccccc2c2nnc(SCCN3CCCCC3)nc21,33.2% (inactive)
2,COc1ccc(C2C(C#N)=C(N)N(c3cccnc3)C3=C2C(=O)CC(C)(C)C3)cc1OC (configuration not stated),63.5% (active)
3,Cc1ccc[n+](CC(=O)/C=C2\N(C)c3ccccc3C2(C)C)c1,27.4% (inactive)
4,Cc1ccc(C(C(=O)NC2CCCC2)N(C(=O)Cc2cccs2)c2ccc3c(c2)OCCO3)cc1 (configuration not stated),-7.5% (inactive)
5,CCN(CC)c1ccc(/C=c2\sc3nc4ccccc4n3c2=O)c(O)c1,33.8% (inactive)
6,COc1ccc(OC)c(C(=O)NC(CC(N)=O)c2ccc(N3CCC(N4CCCC4)CC3)c([N+](=O)[O-])c2)c1 (configuration not stated),5.4% (inactive)
7,COc1ccc(S(=O)(=O)NN(C)c2nc(C(F)(F)F)nc3ccccc23)cc1,-27.6% (inactive)
8,COc1ccc(C(=O)C2CCCN(C(=O)COc3ccc(C(C)=O)cc3)C2)cc1F (configuration not stated),-21.9% (inactive)
9,Cc1ccc(OCC(O)CNC2CCCC2)cc1C (configuration not stated),62.6% (active)
10,CCOC(=O)c1ccc(NC(=S)NCCc2ccc(F)cc2)cc1,72.6% (active)
11,C/C(=N\NC(N)=O)c1cccc(Cl)c1,29% (inactive)
12,N#CC(C(=O)OC1CCCCC1)c1nc2ccccc2nc1N1CCCCC1 (configuration not stated),4.5% (inactive)
13,Cc1cccc(/N=C/c2c(O)ccc3oc4c(c23)CCCC4)n1,3.8% (inactive)
14,C(=N\n1c2ccccc2c2ccccc21)/c1ccccc1,6.6% (inactive)
15,C=CCCC(=O)NC1CC(C)(C)Cc2c1cnn2-c1ccc(OC)cc1 (configuration not stated),-7% (inactive)
16,Cc1ccc(C(C)C)c(OCC(=O)Nc2cccc(S(=O)(=O)NC3=NCCCCC3)c2)c1,53.3% (active)
17,CCOC(=O)c1nc2nc(C)cc(=O)n2[nH]1,-8.6% (inactive)
18,Cc1cccc2sc(N(CCCN(C)C)C(=O)c3ccc(S(=O)(=O)N4CCc5ccccc5C4)cc3)nc12,13% (inactive)
19,Cc1cc(N2CC(C(=O)Nc3nccs3)CC2=O)ccc1C(C)C (configuration not stated),-22.4% (inactive)
20,Cc1ccc(S(=O)(=O)N(CC(=O)N/N=C/c2cccc(C)c2)c2cccc3cccnc23)cc1,-9% (inactive)
21,COc1ccc(CNc2nc(Cl)c(C#N)s2)cc1,3.8% (inactive)
22,CC(=O)c1cc(C#N)c(NCc2ccccc2)nc1C,-40.7% (inactive)
23,COc1cccc(/C=C/C(=O)c2ccc(NC3=NCCCS3)cc2)c1,-44.4% (inactive)
24,COc1ccc(N2CCN(C(=O)CSc3nnc4c(C)cc5ccccc5n34)CC2)cc1,-15.6% (inactive)
25,O=C(NCc1cccnc1)c1ccc2c(c1)C(=O)N(Cc1ccccc1)C2=O,-4.4% (inactive)

row,SMILES,inhibition
1,CN(C)S(=O)(=O)c1cccc(NC(=O)c2cc3ccccc3o2)c1,-40.6% (inactive)
2,COc1ccc(Cl)cc1NC(=S)NCCc1c[nH]c2ccccc12,-12.7% (inactive)
3,Cc1ccc(OCC(=O)NC(C)c2ccc(Cl)c(Cl)c2)c([N+](=O)[O-])n1 (configuration not stated),-30.1% (inactive)
4,O=C(COc1ccc(Cl)cc1)Nc1ncc([N+](=O)[O-])s1,73.5% (active)
5,Cc1nn(-c2ccccc2Cl)c(Cl)c1/C=N/Nc1nc2ccccc2s1,87.9% (active)
6,COc1cc2ncnc(NCc3cc(F)ccc3F)c2cc1OC,0.3% (inactive)
7,CC(C)(C)NCC(O)(c1ccc(Cl)cc1)c1ccc(Cl)cc1,-30.2% (inactive)
8,CCC(=O)Nc1ccc(N2CCCCC2)cc1,0.2% (inactive)
9,COc1cc(C(=O)NC2CC(C)(C)Cc3c2cnn3-c2ccccc2)cc(OC)c1OC (configuration not stated),-14.3% (inactive)
10,COC(=O)C(C(=O)OC)C(CC(=O)c1ccc(C)cc1)c1cc(OC)c(OC)c(OC)c1 (configuration not stated),-3.3% (inactive)
11,CC(=O)Nc1cc2c(ccc3ccccc32)oc1=O,-21.7% (inactive)
12,CN(C)Cc1ccc(F)cc1Sc1ccc(Cl)cc1Cl,-13.9% (inactive)
13,Cc1cc(CN(C)C(=O)c2cc(COc3ccc4ncccc4c3)on2)on1,13.2% (inactive)
14,O=C(C#Cc1ccccc1)c1ccc([N+](=O)[O-])cc1,38.4% (inactive)
15,COC(=O)c1cn(NC(=O)c2cnccn2)c(=O)c2ccccc12,3% (inactive)
16,COc1ccc(OC)c(S(=O)(=O)N/N=C\c2c[nH]c3ccccc23)c1,30.3% (inactive)
17,COc1ccc(/C=N/Nc2ccc(C(=O)O)cc2)cc1OC,-8.6% (inactive)
18,COc1ccc(C)cc1NC(=O)NNC(=O)C(C)Oc1ccc(F)cc1Cl (configuration not stated),-17.8% (inactive)
19,O=C(Cc1ccccc1)N/N=C/c1cc(Br)cs1,1.2% (inactive)
20,Cc1cc(C)c(S(C)(=O)=O)c(S(=O)(=O)c2ccc(Cl)cc2)n1,-33.9% (inactive)
21,COc1ccc(C(=O)NC2CCCc3c2cnn3-c2cccc(C)c2C)o1 (configuration not stated),0.8% (inactive)
22,COc1ccc(S(=O)(=O)C(C#N)c2nc3ccccc3nc2N2CCCC(C)C2)cc1 (configuration not stated),-10.7% (inactive)
23,Oc1cccc2ccc(/C=C/c3cccs3)nc12,-7.6% (inactive)
24,CC(C)n1c(=O)n(CC(=O)NCC2CCCO2)c(=O)c2c3c(sc21)COC(C)(C)C3 (configuration not stated),-14% (inactive)
25,Cc1ccccc1-n1c(=O)cc(NCc2ccc3c(c2)OCO3)[nH]c1=O,-1.9% (inactive)

row,SMILES,inhibition
1,Cc1onc(C(=O)NN)c1C(=O)Nc1ncc(C(F)(F)F)cc1Cl,-8.1% (inactive)
2,C=CCSc1nc2sc3c(c2c(=O)[nH]1)CC(C)(CC)OC3 (configuration not stated),-17.8% (inactive)
3,Cc1cccc(OC(C)C(=O)N2CCCN(C)CC2)c1C (configuration not stated),-5.8% (inactive)
4,Cc1c(C(=O)NN2CCOCC2)oc2c1ccc1ccccc12,-35.1% (inactive)
5,CCOC(=O)C1=C(CC)Nc2ccccc2N=C1NC(=O)CCNC(C)=O,-28.2% (inactive)
6,Cc1nc2ccccc2nc1CSc1nnc(N)s1,-18% (inactive)
7,CCOC(=O)c1cnc2ccc(OCC)cc2c1NCc1ccccc1OC,72.7% (active)
8,CN1c2cccc3cccc(c23)N(C)C1(C)C,9.4% (inactive)
9,O=c1[nH]c2ccc(NC(=S)NC3CCCCC3)cc2[nH]1,0.4% (inactive)
10,O=[N+]([O-])c1cc(/C=N\Nc2ccccn2)ccc1Cl,-18.5% (inactive)
11,COC(=O)N/N=C/c1c(C)c(C(=O)c2ccc(F)cc2)n2ccccc12,-3.4% (inactive)
12,CCOc1ccc2nc(SCC(=O)c3ccccc3)sc2c1,-38.9% (inactive)
13,CCc1ccc(CNc2ccc3c(c2)ncn3CC)cc1,-16.7% (inactive)
14,COC(=O)c1c(NC(=O)c2cccs2)sc2c1CCC(C)C2 (configuration not stated),-32.6% (inactive)
15,CCS(=O)(=O)n1nc(-c2ccccc2)nc1NCc1ccco1,-33.3% (inactive)
16,NC(=O)c1nn(-c2ccc(Oc3ccccc3)cc2)c(=O)cc1O,-23.2% (inactive)
17,Cc1cnnn1-c1ccc(C(=O)CCl)cc1,19.4% (inactive)
18,CN(c1ccc2nc3ccccc3c(=O)n2n1)C1CCCCC1,92.5% (active)
19,Nc1cc(=O)[nH]n1C1CCN(c2ccccc2)CC1,-4% (inactive)
20,Cc1ccc(C)c2sc(NC(=O)CN3C(=O)CCC3=O)nc12,14.9% (inactive)
21,O=C(CCC(=O)Nc1cc(C(F)(F)F)ccc1Cl)N/N=C\c1cc([N+](=O)[O-])ccc1O,3% (inactive)
22,O=S(=O)(NC1CCCC1)c1ccc(Br)s1,-14% (inactive)
23,CN1CCC(OC(=O)c2ccco2)CC1,-32.4% (inactive)
24,CC(=O)N1[C@H](Cc2ccccc2)C=C[C@]1(C)C(=O)NCCN1CCOCC1,22.4% (inactive)
25,CC(C)(C)OC(=O)Nc1ncnc2c1ncn2C1OC(CO)C2OC(C)(C)OC21 (configuration not stated),1.4% (inactive)

row,SMILES,inhibition
1,COCCCN=C1NN=C(c2cc(C)n(Cc3ccco3)c2C)CS1,-8.2% (inactive)
2,CCc1ccc(NC(=O)COc2cccc(-n3cnnn3)c2)cc1,4.3% (inactive)
3,CCN=C1NN=C(c2cc(C)n(CCc3ccccc3)c2C)CS1,-15% (inactive)
4,O=C(CCNS(=O)(=O)/C=C/c1ccccc1)NCCc1c[nH]c2ccccc12,-0.1% (inactive)
5,Fc1cccc(CN2CCN(Cc3nc(CCc4ccccc4)no3)CC2)c1,-21.1% (inactive)
6,Cc1ccnc(NC(=O)c2ccc(Cl)cc2Cl)n1,14.3% (inactive)
7,N#Cc1cnc(SCC(=O)NNC(=O)COc2cccc3ccccc23)nc1N,-19.9% (inactive)
8,CCCOC(=O)c1ccc(Cl)c(NC(=O)c2ccc(-c3ccccc3)cc2)c1,3.5% (inactive)
9,O=C1N/C(=N\N=C\c2ccc3ncccc3c2)SC1Cc1ccc(SC(F)F)cc1 (configuration not stated),-44% (inactive)
10,C=CCOc1ccccc1CNc1ccc2c(c1)OCCO2,58.5% (active)
11,COCCNC(=O)/C(C#N)=C/C=C/c1ccccc1,-4.8% (inactive)
12,CCN(CC)C(=O)c1ccc(Nc2nnc(-c3ccc(O)cc3)c3ccccc23)cc1,72.7% (active)
13,Cc1ccc2cc(C=O)c(Cl)nc2c1,-3.3% (inactive)
14,CC(C)COP(=O)(c1ccc(N(C)C)cc1)C(O)c1ccc(N(C)C)cc1 (configuration not stated),2.4% (inactive)
15,O/N=C/c1ccccc1Oc1ccc(Cl)cc1,72.6% (active)
16,CC(=O)c1cc2c(cc1NC(=O)CN1CCCCCCC1)OCO2,-24.2% (inactive)
17,Cc1cccc(-c2cc3c(nn2)-c2ccccc2C3=O)c1,-99% (inactive)
18,CCCN(CC(=O)Nc1ccc(NC(C)=O)cc1)CC(=O)Nc1ccc(F)c(F)c1F,-20.3% (inactive)
19,O=C(CCc1nnc(CCCCc2ccccc2)o1)NCCn1cccn1,-24.1% (inactive)
20,O=C(CN1C(=O)S/C(=C\c2cccs2)C1=O)Nc1ccc(O)cc1C(=O)O,38.9% (inactive)
21,CCOC(=O)c1c(C)oc2c1c(C=NCCO)c(O)c1ccccc12,-37.2% (inactive)
22,COc1ccc(C(=O)N/N=C/c2ccc(OC)c(COc3ccccc3)c2)cc1,3.5% (inactive)
